Reference: PubChem BioAssay (NCATS)
Records with an inconclusive call do not appear. Active and inactive are the calls of the source. Calls follow the shape of the dose curve; as a rule, active = well fitted inhibition curve with a large enough effect; inconclusive = small, poorly fitted or top-dose-only effect; inactive = flat fitted curve, though single readings scatter.

Molecular target: Ubiquitin carboxyl-terminal hydrolase 1 (Homo sapiens) (UniProt O94782)
Experiment: Inhibitors of USP1/UAF1: Pilot qHTS (AID 504865); also: nearly all actives have a fitted effect of over 35% in size;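 as to activity change, negative = inhibition: rhodamine fluorescence freed from ubiquitin-rhodamine substrate followed over time; top concentration of the series differs between compounds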
Settings: purified USP1/UAF1, Ub-rhodamine cleavage fluorescence; series mostly up to 114 µM; activity change, negative = inhibition: at the top concentration
Procedure, shortened: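 Enzyme-free wells gave the negative control, while test wells held 1nM USP1/UAF1 preincubated with compound for 15 min at room temperature. Ub-Rho at 150nM final started the reaction, and fluorescence at 480/540 nm was recorded kinetically.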
% is scaled to controls: 0 for no effect and ±100 for the full control effect; potency is read from the fitted curve at half-maximal effect.

Ubiquitin carboxyl-terminal hydrolase 1 (Homo sapiens), sequence (O94782 whole entry, looked up): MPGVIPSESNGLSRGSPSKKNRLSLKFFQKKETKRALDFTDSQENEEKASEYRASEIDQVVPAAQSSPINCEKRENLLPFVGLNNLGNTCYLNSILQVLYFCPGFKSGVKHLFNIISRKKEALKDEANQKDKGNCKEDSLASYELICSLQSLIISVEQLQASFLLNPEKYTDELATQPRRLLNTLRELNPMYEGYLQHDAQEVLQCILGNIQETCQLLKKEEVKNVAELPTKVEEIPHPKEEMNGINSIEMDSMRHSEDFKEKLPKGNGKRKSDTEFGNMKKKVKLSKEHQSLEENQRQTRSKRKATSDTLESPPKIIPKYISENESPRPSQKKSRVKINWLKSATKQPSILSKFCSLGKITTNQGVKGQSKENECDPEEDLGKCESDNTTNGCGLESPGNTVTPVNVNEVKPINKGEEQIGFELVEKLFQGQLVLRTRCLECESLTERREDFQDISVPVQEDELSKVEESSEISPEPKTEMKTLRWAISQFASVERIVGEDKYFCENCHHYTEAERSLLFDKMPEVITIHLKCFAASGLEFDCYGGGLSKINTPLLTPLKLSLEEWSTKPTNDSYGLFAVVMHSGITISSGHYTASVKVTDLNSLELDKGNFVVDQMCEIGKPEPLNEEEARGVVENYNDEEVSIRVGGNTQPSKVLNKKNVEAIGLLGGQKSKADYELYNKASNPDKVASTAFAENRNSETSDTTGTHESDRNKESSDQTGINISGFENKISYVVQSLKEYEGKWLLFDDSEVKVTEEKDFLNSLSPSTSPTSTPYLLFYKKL

Row | Structure (SMILES) | activity change, negative = inhibition | Potency
1 | N[C@@H](CCCC(=O)O)C(=O)O | 4.75% (inactive) | 
2 | CSC(N)=NCCC[C@H](N)C(=O)O | -4.43% (inactive) | 
3 | NCCCCN=C(N)N |  | inactive
4 | C#CCn1c(=O)c2c(ncn2C)n(C)c1=O | 0.613% (inactive) | 
5 | COc1cc(N)c(Cl)cc1C(=O)OCCN1CCCCC1 | -8% (inactive) | 
6 | c1ccc(C2CN3CCSC3=N2)cc1 (centres undefined) |  | inactive
7 | Oc1ccc(Cn2cc[nH]c2=S)cc1 | -4.35% (inactive) | 
8 | COc1ccc(-c2ccc(N)[n+](CCCC(=O)O)n2)cc1 |  | inactive
9 | CC(C)Cn1c(=O)n(C)c(=O)c2[nH]cnc21 | 6.08% (inactive) | 
10 | NC/C=C\C(=O)O |  | inactive
11 | Nc1ccc(-c2nc3ccc(-c4nc5ccc(N)cc5[nH]4)cc3[nH]2)cc1 |  | 50.1 µM (active)
12 | NC(=O)c1cc[n+](CC2=C(C(=O)O)N3C(=O)[C@@H](NC(=O)[C@@H](c4ccccc4)S(=O)(=O)[O-])[C@H]3SC2)cc1 | 6.12% (inactive) | 
13 | N[C@@H](Cc1c[nH]c2ccccc12)C(=O)O | -12.6% (inactive) | 
14 | CN[C@H](CC(=O)O)C(=O)O |  | inactive
15 | CCCCCCCCCC[Si](C)(C)CCC(=O)NC(Cc1ccc(C)cc1)c1ccccc1 (centres undefined) | -8.89% (inactive) | 
16 | Cc1cccc(C)c1OCC(N)C(C)C (centres undefined) | -6.84% (inactive) | 
17 | Cn1ccnc1 | -9.8% (inactive) | 
18 | C#CC(N)CCC(=O)O (centres undefined) | -1.3% (inactive) | 
19 | COc1ccccc1N1CCN(CCCCNC(=O)c2ccc3ccccc3c2)CC1 | -13.7% (inactive) | 
20 | CCSC(=N)N |  | inactive
21 | O=C(O)[C@H]1NCCC[C@H]1C(=O)O | -1.18% (inactive) | 
22 | CC(C)NC[C@H](O)COc1ccc(CC(N)=O)cc1 |  | inactive
23 | NC(=O)CNCCC(c1ccccc1)c1ccccc1 | 6% (inactive) | 
24 | Nc1ncnc2c1ncn2C1CCCO1 (centres undefined) | -10.6% (inactive) | 
